# From PubChem BioAssay
# A selection: hits, their analogues and other compounds. The true share with any hit is near 15%.
# TDP1 cell noCPT: qHTS for Inhibitors of human tyrosyl-DNA phosphodiesterase 1 (TDP1): qHTS in cells in absence of CPT; 420,000 compounds, 15% hits; DT40 Tdp1-/- hTDP1 cells, no CPT, ATP luminescence, 48 h; Potency, µM (doses to about 46.2 µM), for the others: top-dose activity change, negative = growth inhibition, usual class: inhibitors; further: nearly all actives have a fitted effect of over 55% in size
#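 Seeded 400 DT40-hTDP1 cells/well (vehicle DMSO, no 20 nM CPT); pinned compounds; ≥48 hr at 37 °C; CellTiter-Glo luminescence as viability measure.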
# ELG1 repair inh: qHTS screen for small molecules that inhibit ELG1-dependent DNA repair in human embryonic kidney (HEK293T) cells expressing luciferase-tagged ELG1; HEK293T ELG1-luciferase reporter, luminescence, 16 h; DNA damage induced by 5-fluorouridine; Potency, µM (highest dose often 46.1 µM), for inactives: at the highest dose activity change, negative = inhibition, actives largely listed as inhibitors; 330,000 compounds, 2.3% hits; AID 504467, 2011; further: nearly all actives have a fitted effect of over 55% in size
#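 DMSO vehicle served as the neutral condition. Each well held 2,000 cells given 5-fluorouridine plus compound; after 16 hr at 37 °C/5% CO2, ONE-Glo was added and luciferase measured 30 min later.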
# 12-LOX inh: Primary qHTS assay for inhibitors of human arachidonate 12S-lipoxygenase (ALOX12): Round 2. Polyunsaturated fatty acid lipoxygenase ALOX12 (Homo sapiens), P18054. purified 12hLO, xylenol orange hydroperoxide absorbance. Potency, µM (titrated, usually from 108 µM), inactives show at the top dose activity change, negative = inhibition, actives largely listed as inhibitors. 580,000 compounds, 1.1% hits. AID 1671190, 2021
# Target sequence (P18054 whole entry, looked up): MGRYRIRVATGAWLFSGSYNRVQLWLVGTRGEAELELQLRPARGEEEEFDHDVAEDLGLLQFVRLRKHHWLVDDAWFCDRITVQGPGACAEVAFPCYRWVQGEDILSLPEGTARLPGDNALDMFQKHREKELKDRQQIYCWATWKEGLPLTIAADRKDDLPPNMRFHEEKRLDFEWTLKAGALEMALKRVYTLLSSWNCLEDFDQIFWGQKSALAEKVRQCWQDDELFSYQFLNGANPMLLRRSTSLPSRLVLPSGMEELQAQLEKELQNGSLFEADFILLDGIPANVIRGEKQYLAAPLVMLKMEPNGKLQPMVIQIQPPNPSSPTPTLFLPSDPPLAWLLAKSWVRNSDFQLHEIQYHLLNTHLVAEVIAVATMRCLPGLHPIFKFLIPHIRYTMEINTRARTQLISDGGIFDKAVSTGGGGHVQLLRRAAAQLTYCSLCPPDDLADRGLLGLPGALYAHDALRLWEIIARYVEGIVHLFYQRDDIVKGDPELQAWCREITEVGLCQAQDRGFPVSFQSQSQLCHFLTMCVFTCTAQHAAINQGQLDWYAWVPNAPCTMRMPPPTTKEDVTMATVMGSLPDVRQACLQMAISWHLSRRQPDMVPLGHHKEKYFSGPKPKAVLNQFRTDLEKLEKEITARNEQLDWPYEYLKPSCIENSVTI
#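 Purified human 12hLO (150 nM final) in 25 mM Hepes, 0.01% Triton X-100, pH 7.0 was preincubated 15 min at room temperature with compound. Then 40 uM arachidonic acid was added, 30 min. Hydroperoxide was read by Fe-XO absorbance ratio 573/405 nm.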
# RORgamma inh: qHTS for inhibitors of ROR gamma transcriptional activity; Nuclear receptor ROR-gamma (Mus musculus), P51450; Drosophila S2 Gal4-RORgamma UAS-luciferase reporter, 20 h; Potency, µM (series often up to 53.6 µM), without a hit: top-dose activity change, negative = inhibition, usual class: inhibitors; 310,000 compounds, 5.4% hits; AID 2551, 2010; further: nearly all actives have a fitted effect of over 60% in size
#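 Stable Schneider cell line, Gal4 DNA-binding domain fused to ROR gamma, UAS-luciferase. Cmpd 1 hr RT → CuSO4 700 uM final → 20 hr RT → luciferase reagent 10 min → luminescence.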
# VP16 counter: VP16 counterscreen qHTS for inhibitors of ROR gamma transcriptional activity. Drosophila S2 Gal4-VP16 UAS-luciferase, luminescence, 20 h. Potency, µM (titrated, usually from 53.6 µM), for the others: at the top dose activity, negative = inhibition, usual class: inhibitors. 310,000 compounds, 3.5% hits;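 further: Gal4-VP16 expression switched on by copper sulfate through the metallothionein promoter; nearly all actives have a fitted effect of over 50% in size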
# DT40 TDP1 CPT: qHTS for Inhibitors of human tyrosyl-DNA phosphodiesterase 1 (TDP1): qHTS in cells in presence of CPT | chicken DT40 Tdp1-/-;hTDP1 cells + 20 nM CPT, ATP luminescence, 48 h | Potency, µM (highest dose often 46.2 µM), for the others: at the top dose activity change, negative = growth inhibition, most hits filed as inhibitors | 420,000 compounds, 12% hits | AID 686979, 2013; further: nearly all actives have a fitted effect of over 55% in size
#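 Chicken DT40 Tdp1-/- cells complemented with human TDP1, 400 cells/well, exposed to compounds plus 20 nM camptothecin for at least 48 h at 37 C; viability read as ATP content by CellTiter-Glo luminescence.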
# * = called active by the depositor; ? = inconclusive; nt = no result given; [ ] = dose if it differs, or a comment. The call rests on the fitted dose curve; in most records, active means well fitted curve in the direction sought with a large enough effect; inconclusive means small, poorly fitted or top-dose-only effect, or another doubt; inactive means no such curve, though single readings can be large; an effect the other way counts as inactive or inconclusive. On the % scale 0 is the no-effect control and ±100 the full control effect; potency means the concentration at half of the fitted maximal effect.
SMILES,TDP1 cell noCPT,ELG1 repair inh,12-LOX inh,RORgamma inh,VP16 counter,DT40 TDP1 CPT
COC(=O)c1cc(S(=O)(=O)N(C)CC(=O)N2CCN(c3ccc(C(C)=O)cc3)CC2)cn1C,nt,nt,8%,nt,nt,nt
c1ccc(-c2nc3nc4ccccc4nc3n2CC2CCCO2)cc1 (configuration not stated),15µM*,0%,0%,0%,9%,?
Cc1ccc(S(=O)(=O)N2CCN(C(=O)COC(=O)C3CC3C)CC2)c(C)c1 (configuration not stated),0%,-2%,0%,nt,nt,-4%
Cc1[nH]c2nc3ccccc3n2c(=O)c1Cc1ccc(Br)cc1,nt,nt,20%,nt,nt,nt
CCC/C(C(=O)NCCO)=C1/c2ccccc2C(=O)N1c1ccccc1,?,12%,-7%,nt,nt,1%
C/C(=N\NC(=O)c1cc(C2CC2)nc2ccccc12)c1ccc(C)s1,?,0%,0%,-30%,-3%,?
COc1cc(C2c3cc4c(cc3C3OC(=O)C2C3CO)OCO4)cc(OC)c1OC (configuration not stated),0.016µM*,nt,-3%,nt,nt,0.01µM*
O=c1[nH]nc(CNc2ccc(C(F)(F)F)cc2)c2ccccc12,15µM*,14%,1%,?,1%,12µM*
Cc1cc(C)c(OCC(=O)Nc2ccc3oc(C)nc3c2)c(C)c1,nt,nt,4%,nt,nt,nt
C/C(=N\NC(=O)c1c(Cl)c(C)nn1C)c1cccc(NC(=O)c2cccc(F)c2)c1,23µM*,?,278%,?,-1%,?
CCOC(=O)c1c(-c2ccc(C)o2)csc1N,-7%,0%,?,-36%,7%,-7%
CC1CCCCC1NC(=O)c1c(O)nc2ccccn2c1=O (configuration not stated),21µM*,?,3%,nt,nt,?
Nc1ccc(N2CCCCC2)cc1N1CCCCC1,?,1%,254%,-6%,-28%,?
COc1ccc(/C=N/NC(=O)c2cccc(C(=O)N/N=C/c3ccc(OC)c(OC)c3)n2)cc1OC,-7%,?,8%,17%,-8%,1%
O=C(Nc1ccc2oc(-c3ccccc3)nc2c1)c1ccncc1,12µM*,?,?,?,-9%,16µM*
O=C(Nc1ccccc1F)Nc1cccc2ccc(O)cc12,16µM*,13µM*,?,5%,5%,16µM*
CCC(O)(c1ccc(OC)cc1)C(CN1CCOCC1)c1ccccc1 (configuration not stated),?,7%,-5%,10%,3%,?
COc1ccc(NC(=O)Cn2c(=O)n(Cc3ccccc3)c(=O)c3sc4ccccc4c32)cc1,13µM*,nt,-9%,nt,nt,-22%
CCCCCCCCN1C(=O)[C@H](CC(=O)N2CCCCC2)C[C@@]2(C(=O)OC)CC(C)(C)CC=C12,6.5µM*,nt,-6%,nt,nt,8.2µM*
COc1ccc(Cl)cc1N(C)c1nc(N2CCN(S(=O)(=O)c3ccc(C)cc3)CC2)c2ccccc2n1,6.3µM*,nt,nt,nt,nt,8.9µM*
CN1C(=O)C2(c3ccccc31)N(C)CC(c1ccccc1)C21SC(=S)N(Cc2ccco2)C1=O (configuration not stated),9.2µM*,-11%,20%,?,0%,?
